# Measurements reported in PubChem BioAssay AID488969 (Vanderbilt High Throughput Screening Facility, 2010).
# The full ranking holds about 110,000 compounds; the median of “z-score” is about -0.1, and the highest 2% start at about 2. This is one part of a sample in which the highest values are shown more often than they occur. The source made the active and inactive calls.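 Rule for the calls: active = z-score in the third read window above 3 or below -3; inactive = the rest.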
# Target: Metabotropic glutamate receptor 8 (Rattus norvegicus) (UniProt P70579)
# Sequence (P70579 whole entry, looked up): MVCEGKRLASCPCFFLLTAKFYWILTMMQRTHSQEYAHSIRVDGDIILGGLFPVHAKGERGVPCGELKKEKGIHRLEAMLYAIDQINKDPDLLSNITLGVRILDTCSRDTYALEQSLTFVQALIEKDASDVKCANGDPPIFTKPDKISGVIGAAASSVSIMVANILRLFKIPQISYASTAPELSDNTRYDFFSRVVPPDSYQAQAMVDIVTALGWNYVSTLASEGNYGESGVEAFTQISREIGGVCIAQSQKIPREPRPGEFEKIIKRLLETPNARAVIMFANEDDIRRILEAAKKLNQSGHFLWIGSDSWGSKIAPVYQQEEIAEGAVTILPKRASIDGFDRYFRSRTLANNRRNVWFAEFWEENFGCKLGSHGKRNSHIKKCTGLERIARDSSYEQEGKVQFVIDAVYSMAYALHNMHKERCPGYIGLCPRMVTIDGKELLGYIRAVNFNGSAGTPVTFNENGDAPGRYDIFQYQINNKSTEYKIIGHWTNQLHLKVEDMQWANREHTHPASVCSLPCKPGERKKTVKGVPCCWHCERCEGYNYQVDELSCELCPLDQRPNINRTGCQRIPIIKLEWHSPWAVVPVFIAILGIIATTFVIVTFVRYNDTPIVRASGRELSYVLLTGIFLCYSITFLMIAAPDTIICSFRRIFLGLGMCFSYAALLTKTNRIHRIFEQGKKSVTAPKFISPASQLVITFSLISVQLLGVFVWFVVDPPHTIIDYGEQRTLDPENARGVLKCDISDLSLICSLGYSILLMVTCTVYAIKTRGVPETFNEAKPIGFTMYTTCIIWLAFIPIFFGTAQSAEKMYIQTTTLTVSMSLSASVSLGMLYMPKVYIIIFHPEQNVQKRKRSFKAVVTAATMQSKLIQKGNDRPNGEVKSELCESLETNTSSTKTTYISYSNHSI
# Assay: rat mGluR8 modulators via GIRK flux, primary screen, cell-based, thallium flux, HTS (AID 488969)
# Conditions: HEK293 rat mGluR8, GIRK (G protein-gated inwardly rectifying potassium channel) thallium flux, FluoZin2; at 10 µM; stronger effect = higher value; submaximal glutamate (EC20) added with thallium
row,Structure (SMILES),z-score
1,Cc1noc(/C=C/N(C)C)c1S(=O)(=O)N1CCCC(C(=O)NCCC2=CCCCC2)C1 (configuration not stated),-0.237
2,CC1=NN(c2ccccc2)C(=O)C1N=Nc1ccccc1 (configuration not stated),0.244
3,CCOC(=O)NC(NC(=O)OCC)C(=O)c1ccccc1,-0.227
4,Cc1ccc(NC(=O)Cn2cccc2)cc1Cl,2.51
5,Cc1ccccc1S(=O)(=O)c1c(C)cc(C)n(C(C)C)c1=O,-0.131
6,Cc1cccc(-n2ncc3c(NCc4cccs4)ncnc32)c1,-0.705
7,Cc1cccc(Oc2cc(NC(=O)c3ccccc3)cc([N+](=O)[O-])c2)c1,-0.382
8,Cc1ccc(/C=N/n2c(-c3ccco3)n[nH]c2=S)s1,0.259
9,Cn1c(=O)c2c(ncn2CC(=O)OCC(=O)Nc2ccccc2Cl)n(C)c1=O,-0.159
10,COC(=O)[C@H](CCSC)NC(=O)N1CCC(C)CC1,0.07
11,CCCCOC(=O)Nc1ccc(S(=O)(=O)Nc2ccc([N+](=O)[O-])cc2)cc1,0.51
12,CN(C)S(=O)(=O)c1cccc(NC(=O)COc2cccc(C#N)c2)c1,3.82 (active)
13,CCCCn1c(=O)[nH]c(=O)c2c1ncn2Cc1ccco1,-0.249
14,CCOC(=O)C(C)Sc1nc(C2CC2)cc(C(F)(F)F)c1C#N (configuration not stated),1.1
15,CCN1C(=O)c2cccc3cccc1c23,-0.389
16,N#CC(C#N)=C1C=C2C=C(N3CCCCC3)CCC2CC1 (configuration not stated),10.9 (active)
17,Cc1c(C(=O)NN)nc2ccccn12,-0.145
18,CCOC(=O)c1cnc(SCC(=O)Nc2nc(C)c(C)s2)nc1N,3.65 (active)
19,CC(=O)Nc1c(-c2ccccc2)nc2ncccn12,2.69
20,O=C(CSc1ccccc1Cl)NC1CCCc2ccccc21 (configuration not stated),-0.386
21,CCOC(=O)C1=C(C)NC(=O)NC1c1ccc(OC)c(CN2CCOCC2)c1 (configuration not stated),0.00374
22,O=C(Cn1nnc(-c2ccccc2)n1)NCc1ccco1,0.185
23,Cc1ccc(-c2cn(-c3ccccc3)c(SCC(=O)NC3CCS(=O)(=O)C3)n2)cc1C (configuration not stated),3.44 (active)

row,Structure (SMILES),z-score
1,Cc1cc(C)c2c(=O)n(CC(=O)N3CCC(N4CCCCC4)CC3)sc2n1,-0.421
2,COc1ccc(CC(=O)OCCN(C)C)cc1,0.0321
3,O=C(CCCCl)NC(=S)Nc1cc(C(F)(F)F)ccc1N1CCOCC1,0.012
4,COc1ccc(-c2nnn(CC(=O)N3CCN(c4ccccc4OC)CC3)n2)cc1,-0.289
5,CCS(=O)(=O)N1CCN(C(=O)C(c2ccccc2)c2ccccc2)CC1,-0.138
6,CCOC(=O)c1cnn2c(C)cc(-c3ccc(F)cc3)nc12,-0.151
7,Cc1ccc(NC(=O)COC(=O)c2ccc([N+](=O)[O-])s2)c(C)c1,0.229
8,COc1cc(NC(=O)CN(C)Cc2ccc(OC(F)F)cc2)c(C)cc1[N+](=O)[O-],-0.0913
9,CCn1nc2cc(C(=O)NCCc3cccs3)ccc2c1OC,-0.218
10,O=C(Nc1ccc(F)cc1F)c1ccco1,-0.0416
11,CC(=O)c1c(C)[nH]c(C(=O)Nc2ccc(Cl)c(S(=O)(=O)N3CCOCC3)c2)c1C,1.6
12,Clc1ccccc1CSc1nnc(-c2ccccn2)n1Cc1ccco1,0.314
13,CCC(=O)NC(=S)Nc1ccc(Cl)cn1,0.168
14,CC1(C)Cc2nc3sc4c(SCC(=O)NCc5ccco5)ncnc4c3cc2CO1,-0.999
15,CC(=O)c1c(C)[nH]c(C(=O)N2CCN(C(=O)c3ccco3)CC2)c1C,-0.564
16,CSC1=NSC2=NC(=O)/C(=C/c3coc4ccccc4c3=O)C(=N)N12,10.4 (active)
17,CCOc1ccc(N(CC)S(=O)(=O)c2ccc3c(c2)n(C)c(=O)c(=O)n3C)cc1,-0.239
18,O=C1c2ccccc2C(=O)N1Nc1ccccc1,4.88 (active)
19,O=C(NC(=S)N(Cc1ccccc1)Cc1ccccc1)c1ccccc1F,-1.15
20,O=S(=O)(c1ccc(-c2nnc(SCc3nnc(-c4ccccc4)o3)o2)cc1)N1CCCC1,3.72 (active)
21,CN(C)c1cccc(NC2=CC(=[N+]3CCOCC3)CC(C)(C)C2)c1,0.942
22,S=C(Nc1ccc(Oc2ccccc2)cc1)NC1CCCC1,7.92 (active)
23,COC(=O)c1c(NC(C)=O)sc2c1CCCC2,-0.117

row,Structure (SMILES),z-score
1,Cc1cc(NC(=O)C(C)C)ncc1NC(=O)Cc1ccccc1,1.07
2,COc1ccccc1NC(=S)NC(=O)CCCOc1ccc(Cl)cc1Cl,-0.0968
3,CC(C)(C)S(=O)c1cccs1 (configuration not stated),0.555
4,CC1=C(C(=O)NCc2ccccc2)C(c2ccccc2OCC(N)=O)NC(=O)N1 (configuration not stated),0.226
5,O=C(OCc1ccc([N+](=O)[O-])cc1)C1CCN(S(=O)(=O)c2ccccc2)CC1,-0.136
6,C=CCN(CC=C)C(=S)NC(=O)c1ccc([N+](=O)[O-])cc1,4.84 (active)
7,COC(=O)CCSc1cc(NCCOC(C)=O)c([N+](=O)[O-])c2nonc12,-0.0935
8,C/C(=N\NS(=O)(=O)c1ccc(C)cc1)c1ccc(Br)s1,-0.207
9,Cc1cc(C)c2c(c1)-c1c(ssc1=S)C(C)(C)N2C(=O)CN1C(=O)c2ccccc2C1=O,0.383
10,CCCCCCC(=O)N/N=C1\CCCc2ccccc21,-0.118
11,CCN(CC)C(=O)CN(c1ccc2c(c1)OCO2)S(C)(=O)=O,2.51
12,CCc1ccc2[nH]c(=O)c(CN(CCN(C)C)C(=O)Nc3ccccc3)cc2c1,-0.0486
13,COc1ccc(C(=O)C(OC(=O)c2ccccc2Cl)c2ccccc2)cc1 (configuration not stated),-0.172
14,O=C(COC(=O)c1cc(-c2cccs2)nn1-c1ccccc1)Nc1ccc(Cl)c([N+](=O)[O-])c1,0.0111
15,S=C(Nc1ccc(OCc2ccccc2)cc1)Nc1cccc(Cl)c1Cl,0.844
16,Cc1cc(=O)n2cc(-c3ccccc3)nc2[nH]1,-0.318
17,O=C(NNC(=S)Nc1cccc2ccccc12)c1cccc(Br)c1,13.9 (active)
18,Cc1cc(C)c2oc(C(=O)Nc3nnc(C(C)C)s3)cc(=O)c2c1,-0.0364
19,Cc1cc(Cl)ccc1OCc1n[nH]c(=S)n1C1CCCCC1,7.67 (active)
20,COCCCNCC1C(Oc2ccc(Cl)cc2)C(=O)N1c1ccccc1C (configuration not stated),0.258
21,O=C(CSc1ncnc2c1oc1ccccc12)NCC1CCCO1 (configuration not stated),-0.215
22,CC1=C/C(=N\OS(=O)(=O)c2ccccc2)C(C)=CC1=O,-0.189
23,CCc1cc2c(cc3c(=O)n(CC(=O)NCCCN4CC(C)CC(C)C4)ncn32)s1 (configuration not stated),2.41

row,Structure (SMILES),z-score
1,O=C(CSc1nnc2ccccn12)Nc1nsc(-c2ccccc2)n1,3.63 (active)
2,COc1ccc2sc3ccccc3c(=O)c2c1,-0.213
3,O=C(NC(=S)Nc1ccc(N2CCCC2)cc1)c1ccccc1[N+](=O)[O-],0.0592
4,O=C(CCl)Nc1ccccc1Sc1ccccc1,-0.216
5,CCCN(CCC)CCNC(=O)CS(=O)Cc1nc(-c2ccc(C)cc2)oc1C (configuration not stated),1.19
6,O=C(CSc1nnnn1-c1cccc(F)c1)Nc1nc2ccccc2s1,-0.0501
7,C/C(=N\NC(=O)c1ccccc1O)c1ccc(Br)s1,2.99
8,O=C(NC1CCc2ccccc21)C1CCN(S(=O)(=O)c2ccc(-n3cnnn3)cc2)CC1 (configuration not stated),0.204
9,Cc1cc(C)n(-c2ccc(C(=O)OCC(=O)Nc3ccc(Cl)cc3[N+](=O)[O-])cc2)n1,-0.362
10,O=C(COC(=O)c1cn(-c2ccccc2)nc1-c1ccc(F)cc1)Nc1ncc(Cl)cc1Cl,0.0446
11,NC(=O)C1(NC(=O)[C@@H]2CC3(CC(c4cccc(NC(=O)[C@@H]5CCC(=O)N5)c4)=NO3)CN2C(=O)Cc2ccc(C(F)(F)F)cc2)CC1 (some centres not stated),-0.279
12,Cc1ccc(S(=O)(=O)N2CCC(C(=O)N3CCC[C@H]3C(=O)NCc3ccccc3)CC2)cc1,-0.265
13,COc1cc(C=O)c(Br)cc1OCc1ccc(C)cc1,-0.101
14,O=C1C(=O)N(CCO)C(c2ccccc2)/C1=C(\O)c1ccccc1 (configuration not stated),-0.284
15,CC(=O)c1cnc(N(C)C)s1,0.141
16,O=C(Cc1ccc(Cl)cc1)Nc1cccc(S(=O)(=O)Nc2ccccc2F)c1,0.371
17,O=C(Nc1nc2c(Cl)cccc2s1)c1ccc(Br)o1,0.452
18,O=C(Cc1ccc(Cl)cc1)NC(=S)Nc1ccccc1N1CCOCC1,0.883
19,COc1ccc2occ(C(=O)c3cccs3)c2c1,0.191
20,C=CCNC(=O)c1ccc(-c2nc(-c3ccc(Cl)c(Cl)c3)cs2)cc1,-0.148
21,O=C(NCc1cccs1)c1cnn2cccnc12,0.267
22,CC1=NN(C(N)=S)C(=O)C1N=Nc1ccc(C)cc1C (configuration not stated),13.2 (active)
23,OCc1cn(-c2ccccc2)nc1-c1ccc(-c2nn(-c3ccccc3)cc2CO)cc1,0.428

row,Structure (SMILES),z-score
1,CC(=O)c1ccc(NC(=S)N2CC(C)CC(C)C2)cc1 (configuration not stated),-0.208
2,O=C(CC1Oc2ccccc2NC1=O)NC1CCCC1 (configuration not stated),-0.0976
3,O=c1nc(NCc2ccccc2Cl)cn[nH]1,0.66
4,C/C(=N\NC(=O)c1ccccc1)c1ccc(-n2ccnc2)cc1,2.25
5,CCOc1cccc(CNCCO)c1OCc1ccc(Cl)cc1Cl,0.93
6,COc1nc(C#N)c(N2CCOCC2)o1,-0.118
7,COc1cc2c(cc1OC)C(C1C(=O)CCCC1=O)N(C(=O)CCl)CC2 (configuration not stated),-0.173
8,CC(C(=O)Nc1ccc(Cl)cc1)c1ncc(C(F)(F)F)cc1Cl (configuration not stated),-0.108
9,COC(=O)Cn1c(=NC(=O)c2ccc(OC)cc2)sc2cc(OC)ccc21,-0.189
10,COc1c(C)cccc1C(=O)Nc1cc(-c2nn3c(C)nnc3s2)ccc1C,-1.6
11,C=CCn1c(SCC(=O)NCc2ccco2)nc2sc(C)c(C)c2c1=O,-0.948
12,CC(C/C=N/NC(=O)COc1cc(Cl)ccc1Cl)c1ccccc1 (configuration not stated),-0.0205
13,CCC/C(=N/NC(=O)c1cccc(Cl)c1)c1ccccc1,5.45 (active)
14,CNC(=S)N1CCN(C(=O)C2CCCO2)CC1 (configuration not stated),-0.25
15,CCOC(=O)COc1ccc(S(=O)(=O)Nc2ccc(C)cc2)cc1,-0.352
16,CN(C)CC(O)COc1cccc(OCC(O)CN(C)C)c1 (configuration not stated),-0.132
17,Cc1c(C(=S)Nc2ccccc2)cnn1-c1ccccc1,-0.398
18,Cc1ccc(OCCNC(=O)/C=C/c2ccccc2)cc1C,-0.203
19,O=C(O)/C=C/c1cn(-c2ncc(C(F)(F)F)cc2Cl)c2ccccc12,-0.0759
20,Cc1ccc(C(=O)NC(=S)N2CCN(c3ccc([N+](=O)[O-])cc3)CC2)cc1,0.426
